According to PubChem BioAssay AID1347426 (Functional Genomics Laboratory (NCATS/FGL), 2020):
Among all 31,000 sequences or so, about 1,400 (4.5%) were called active.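 How the source made its calls: active means median seed-adjusted z-score above 1 or below -1; inactive means the rest.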 This excerpt belongs to a sample that is enriched for actives.

Experiment: Novel Modifiers of Survival Motor Neuron (SMN) Protein: Gene Identification via Genome-wide siRNA Screen;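 further: luminescence tracks full-length SMN protein made from the SMN2 reporter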
Conditions: HEK293T SMN2-luciferase reporter, siRNA knockdown, 72 h; actives lie on both sides
Outline: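 siRNA screen, 10418 genes ×3 siRNAs; 1 pmol/well, lipid reverse transfection into HEK293T SMN2-luc reporter line. 72 h, 37 °C, 5% CO2; ONE-Glo readout. Data: neg-ctrl normalized, log10, MAD; hit = MAD >1.0 or < -1.0.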

Sequence | median seed-adjusted z-score
CAGUUCAUGUGGAUCAUCATT against GABARAPL2 | 0.528 (inactive)
CAUCAAACCUGGGAACAAATT against ZNF225 | 0.0761 (inactive)
GGAGCGAGCUGGUGCAUAATT against SH3BP5 | -0.707 (inactive)
CCUUGACCAUGAAAAAGAATT against ZNF704 | -0.15 (inactive)
GGAAAAUCAAUAUAUCACUTT against ADH6 | -0.132 (inactive)
GCAACACCGACGUAAAGAATT against ALOX5 | -0.201 (inactive)
UCAACCUCAUGGACUUUAATT against SLC5A5 | 1.01 (active)
CAGACAGUAUGUUCGAAGATT against PPAT | -1.51 (active)
GAUCAUCUCUGAAACAGCATT against GYG1 | 0.119 (inactive)
GUGAAGAUGUGGUCCUGAATT against PTK2B | 1.71 (active)
GGAUAUCUUCUAUGAUCUATT against SMAD7 | -0.25 (inactive)
GACUACGCCUUGAAGCUAATT against TAF6 | -1.36 (active)
CCUCGAUUCUUAAAGACGATT against RELN | 0.207 (inactive)
CUAUUAGGUUGACCAAUAATT against OSGEPL1 | -0.708 (inactive)
GGAAAUCUCGUGAUUUUCATT against TEAD1 | 1.31 (active)
CCAGCUGCCUACAAAGACATT against CLDN14 | -0.456 (inactive)
GGAAUGGACUCAGUGAUCATT against PFTK1 | 0.088 (inactive)
CGGGUUUCAUCAAAGUGCATT against RASSF5 | 0.11 (inactive)
CAUUCGCUCUGGUACUUAUTT against CRYZ | -0.809 (inactive)
GCACAAGCAUUGGAAAUAATT against MAP4 | 1.67 (active)
GGAGGUCUCCUACAUCAAATT against ZAN | 0.736 (inactive)
GCAUUGGUCUAGAGCUUUATT against SCPEP1 | -0.99 (inactive)
AGCCUGUGAUGACUACAGATT against MGP | -0.0854 (inactive)
GGCGACUGUUUAUACAUGATT against ALDH7A1 | -0.406 (inactive)
GAAGAGCAGUGUACCAUCATT against STARD8 | -0.135 (inactive)
UGAAAGGACUGGAGUCCAATT against OLFM1 | -0.103 (inactive)
GCCUCAUCGUUCUGCAGAATT against ZNF628 | -0.121 (inactive)
GUCGAGUAUUCAUCCGAGATT against DHX57 | -0.138 (inactive)
GCAGCAUACAGGAAUACCATT against ATRNL1 | -0.142 (inactive)
AGAGGAACUUUAUUCUUGATT against HNRNPUL2 | -0.0273 (inactive)
